This note sets out measurements from PubChem BioAssay (NCATS).

Records with an inconclusive call do not appear. Values without a mark were called inactive. Calls come from the whole dose curve; as a rule, active = well fitted inhibition curve with a large enough effect; inconclusive = small, poorly fitted or top-dose-only effect; inactive = flat fitted curve, though single readings scatter. Bridge positions count the residues as written; N and C are the ends. Square brackets hold non-standard residues; d marks the D form. Peptide text beside a SMILES is read from it. * marks the point of attachment. Ileψ(thiazoline)Cys = CC[C@H](C)[C@H](N)C1=N[C@H](C(=O)*)CS1; d(aIle) = CC[C@H](C)[C@@H](N)C(=O)O; dOrn = NCCC[C@@H](N)C(=O)O

This experiment has as its system CP286. Briefly: qHTS profiling for inhibitors of Plasmodium falciparum proliferation (AID 504749).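 Note: 0% = DMSO vehicle and full inhibition = artemisinin control; nearly all actives have a fitted effect of over 60% in size.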 To be noted: P. falciparum in erythrocytes, SYBR Green DNA, 72 h; series mostly up to 12.8 µM; activity, negative = inhibition: at the top concentration. The method in brief:
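SYBR Green fluorescence (ex 485 nm, em 535 nm) reports parasite DNA after 72 h compound exposure of infected red cells at 0.3% parasitemia, 2.5% hematocrit; signal normalized to 0.29 uM artemisinin and vehicle wells.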
In general terms: qHTS replaces the single test concentration by a dilution series.
With `CN1CCO[C@H](c2ccccc2)c2ccccc2C1`, the “activity, negative = inhibition” value was -28.5%.
With `C[C@H](CCC(=O)O)[C@H]1CC[C@@H]2[C@@H]3[C@@H](O)C[C@H]4C[C@@H](O)CC[C@@]4(C)[C@H]3CC[C@@]21C`, the “activity, negative = inhibition” value is -6.13%.
Regarding `C[C@H](C(=O)O)c1cccc(Oc2ccccc2)c1`, the “activity, negative = inhibition” value is -0.178%.
For `CC1(C)[C@@H](OC(=O)CCC(=O)O)CC[C@@]2(C)[C@H]1CC[C@@]1(C)[C@H]2C(=O)C=C2[C@H]3C[C@](C)(C(=O)O)CC[C@]3(C)CC[C@@]21C` the value was -0.118%.
As for `CCOC(=O)O[C@@H](C)OC(=O)[C@@H]1N2C(=O)[C@@H](NC(=O)[C@@H](N)c3ccccc3)[C@H]2SC1(C)C`, the “activity, negative = inhibition” value is 0.0594%.
Take `Cc1ccsc1/C=C\C1=NCCCN1C`: the “activity, negative = inhibition” value was -5.61%.
On to `C#C[C@]1(O)CC[C@@H]2[C@H]3CCC4=CCCC[C@@H]4[C@@H]3CC[C@@]21C`, for which the “activity, negative = inhibition” value was -0.327%.
Take `CC[C@H](C)[C@H](N)C1=N[C@H](C(=O)N[C@@H](CC(C)C)C(=O)N[C@@H](CCC(=O)O)C(=O)N[C@@H](C(=O)N[C@H]2CCCCNC(=O)[C@@H](CC(N)=O)NC(=O)[C@@H](CC(=O)O)NC(=O)[C@@H](Cc3cnc[nH]3)NC(=O)[C@@H](Cc3ccccc3)NC(=O)[C@@H]([C@@H](C)CC)NC(=O)[C@@H](CCCN)NC2=O)[C@@H](C)CC)CS1` ({Ileψ(thiazoline)Cys}-LE[d(aIle)]K[dOrn][d(aIle)][dF][dH][dD][dN]; lactam 4-C): the “activity, negative = inhibition” value was 0.238%.
With `O=C(O)COCCN1CCN([C@@H](c2ccccc2)c2ccc(Cl)cc2)CC1`, the “activity, negative = inhibition” value is -4.46%.
Consider `CCN(CC)CCOC(=O)[C@@H](Cc1cccc2ccccc12)C[C@@H]1CCCO1`, for which the “activity, negative = inhibition” value was -13.3%.
In the case of `CC[C@H](CO)NCCN[C@@H](CC)CO` it was -1.21%.
